The list is not random: actives were taken first. Their share in the collection is about 3.6%.
Sm TGR inh – S. mansoni TGR enzyme inhibition. Potency, µM (highest dose often 114 µM), hits mostly inhibitors. purified TGR, DTNB reduction, TNB absorbance 405 nm. AID 485364. Q962Y6. 360,000 tested, 3% active; further: nearly all actives have a fitted effect of over 60% in size
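First, TGR (20 nM dispensed) and NADPH were mixed with compound. Second, a 15 min room-temperature incubation followed. Third, further NADPH and then DTNB were added to start the reaction. Finally, TNB absorbance was monitored kinetically.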
Giardia FBPA inh – inhibitors of Giardia lamblia fructose-1,6-bisphosphate aldolase | purified Giardia FBPA | 290,000 tested, 0.71% active | Potency, µM (doses to about 59.6 µM), usual class: inhibitors | A8B2U2; further: nearly all actives have a fitted effect of over 55% in size
Target sequence (A8B2U2 whole entry, looked up): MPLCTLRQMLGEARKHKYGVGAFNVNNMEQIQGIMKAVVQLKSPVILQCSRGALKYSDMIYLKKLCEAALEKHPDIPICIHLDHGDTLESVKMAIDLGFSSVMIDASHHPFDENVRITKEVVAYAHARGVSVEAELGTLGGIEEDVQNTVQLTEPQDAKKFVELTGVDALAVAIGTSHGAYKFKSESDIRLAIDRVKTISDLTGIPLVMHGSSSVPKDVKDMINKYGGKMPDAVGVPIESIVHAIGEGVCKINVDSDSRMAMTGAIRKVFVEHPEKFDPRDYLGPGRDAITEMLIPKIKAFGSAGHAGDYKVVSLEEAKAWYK
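40 nM FBPA preincubated 10 min at RT with compound (up to 57.5 uM final), then substrate plus GAPDH/TPI/NAD/arsenate coupling and diaphorase/resazurin added. Fluorescence read after 20 min at RT, 525/598 nm.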
AmpC no deterg – AmpC beta-lactamase inhibition without detergent. AmpC nitrocefin hydrolysis, absorbance 480 nm, 0.0001% Triton. Potency, µM (doses to about 57.1 µM), hits mostly inhibitors. 330,000 tested, 0.52% active; further: nearly all actives have a fitted effect of over 20% in size
Target sequence (P00811 whole entry, looked up): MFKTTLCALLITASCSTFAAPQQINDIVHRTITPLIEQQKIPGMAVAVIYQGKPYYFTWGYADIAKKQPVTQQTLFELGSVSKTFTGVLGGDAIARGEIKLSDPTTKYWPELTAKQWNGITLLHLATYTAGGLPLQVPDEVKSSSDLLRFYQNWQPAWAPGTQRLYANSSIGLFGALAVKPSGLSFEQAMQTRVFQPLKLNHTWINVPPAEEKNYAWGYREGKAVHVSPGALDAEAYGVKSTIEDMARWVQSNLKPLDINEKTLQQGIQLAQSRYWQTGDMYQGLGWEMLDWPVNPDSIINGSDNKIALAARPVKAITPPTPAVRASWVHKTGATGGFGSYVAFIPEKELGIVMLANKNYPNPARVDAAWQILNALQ
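AmpC (5.3 nM in the dispensed reagent) in 20 mM phosphate pH 7.0 with 0.01% (detergent screen) or 0.0001% Triton X-100 was preincubated with compounds for 15 min at room temperature. Nitrocefin was then added from an 800 uM solution, and hydrolysis was followed at 480 nm.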
AmpC inh detg – inhibitors of E. coli AmpC beta-lactamase with detergent. P00811. 370,000 tested, 0.041% active. AmpC hydrolysis of nitrocefin, absorbance 480 nm, 0.01% Triton. Potency, µM (doses to about 114 µM), actives largely listed as inhibitors. AID 485294; further: nearly all actives have a fitted effect of over 25% in size
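AmpC (5.3 nM in the dispensed reagent) in 20 mM phosphate pH 7.0 with 0.01% (detergent screen) or 0.0001% Triton X-100 was preincubated with compounds for 15 min at room temperature. Nitrocefin was then added from an 800 uM solution, and hydrolysis was followed at 480 nm.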
Each line names hits and unclear results; the compound was inactive in the other large screens. The call rests on the fitted dose curve; in most records, active means well fitted curve in the direction sought with a large enough effect; inconclusive means small, poorly fitted or top-dose-only effect, or another doubt; inactive means no such curve, though single readings can be large; an effect the other way counts as inactive or inconclusive.

O=C(O)c1ccccc1SC1CC(=O)N(c2ccccc2)C1=O (stereo unspecified)	Sm TGR inh 14.1µM
Oc1ccc(C(=S)N2CCCC2)cc1	none
C1CCc2nc3c(nc2C1)CCCC3	none
COCCN(CCOC)c1nc(C)nc2c1nc(-c1ccccc1)n2CC1CCN(C)CC1	none (no result: Sm TGR inh, AmpC no deterg, AmpC inh detg)
COc1ccccc1/C=C/C=N/NC(=O)c1ccc2nc[nH]c2c1	AmpC no deterg 20µM
CCCOC(=O)Nc1ccc([As](=O)(O)O)cc1NC(=O)OCCC	Sm TGR inh 13µM
O=C1CC(N2CCN(c3ccc(O)cc3)CC2)C(=O)N1Cc1cccs1 (stereo unspecified)	Sm TGR inh 50.1µM, AmpC inh detg inconclusive
CCOC(=O)C1(N(CC)CC)Sc2cc(C)ccc2NC1=O (stereo unspecified)	AmpC inh detg inconclusive (no result: Giardia FBPA inh)
Nc1nnc2c(n1)CCCC2	Sm TGR inh 32µM, Giardia FBPA inh inconclusive, AmpC no deterg 0.16µM
O=C(COc1ccc(F)cc1)NCC1(N2CCCCC2)CCCCC1	none (no result: Giardia FBPA inh)
CC(OC(=O)C1CC1)C(=O)Nc1cc(Cl)cc(Cl)c1 (stereo unspecified)	none (no result: Sm TGR inh, Giardia FBPA inh, AmpC inh detg)
COc1ccc(S(=O)(=O)N2N=C(c3cccc(NS(C)(=O)=O)c3)CC2c2ccco2)cc1 (stereo unspecified)	Sm TGR inh 22µM (no result: Giardia FBPA inh)
N#C/C(=C\c1cccc(Cl)c1)C(=O)c1ccccc1	Sm TGR inh 50µM, Giardia FBPA inh inconclusive
CN1CCN(Cc2cc(C(C)(C)C)c(O)c(C(C)(C)C)c2)CC1	Sm TGR inh 3.5µM, Giardia FBPA inh inconclusive
Cc1ccc(Sc2ccccc2CN(C)C)c(N)c1	none (no result: Sm TGR inh, AmpC no deterg, AmpC inh detg)
Cn1c(=O)c2c(SCC(=O)NCc3ccco3)nc(CC(C)(C)C)nc2n(C)c1=O	AmpC inh detg inconclusive
CCCCOc1ccc(C(=O)Nc2cc(-c3cn4cccnc4n3)ccc2OC)cc1	none (no result: Giardia FBPA inh, AmpC no deterg)
O=C(NC1CCSc2ccccc21)c1cccc(Cl)c1 (stereo unspecified)	Sm TGR inh 7.9µM (no result: Giardia FBPA inh)
COCCN(C(=O)COC(=O)C1(C)CC1(Cl)Cl)c1c(N)n(Cc2ccccc2)c(=O)[nH]c1=O (stereo unspecified)	none (no result: Giardia FBPA inh)
CCC(C)[C@H](NC(=O)NCCCOC(C)C)C(=O)OC (stereo partly specified)	none
Cc1ccc(CC(=O)OC(C)C(=O)NC2CCCCC2C)cc1C (stereo unspecified)	none (no result: Giardia FBPA inh)
O=C(c1ccncc1)c1ccc(N2CCN(C3CC(=O)N(Cc4cccs4)C3=O)CC2)cc1 (stereo unspecified)	Sm TGR inh inconclusive
CC(C)(C)c1cc(CN2CCC(O)CC2)cc(C(C)(C)C)c1O	Sm TGR inh 7.9µM
O=C(CCS(=O)(=O)c1nc(-c2ccc3c(c2)OCO3)cc(C(F)(F)F)n1)Nc1ccc(F)c(Cl)c1	none (no result: Giardia FBPA inh, AmpC no deterg)
Cc1occc1C(=O)NC(C)C1CCCO1 (stereo unspecified)	Sm TGR inh 22.4µM
COc1ccc(C(=S)Nc2ccc(C)cc2)cc1	none
CCOc1ccc(C(C)=O)cc1COc1ccc(C)nc1[N+](=O)[O-]	Sm TGR inh 10µM
O=C(COC(=O)c1cc([N+](=O)[O-])ccc1NCCO)Nc1cccc(S(=O)(=O)N2CCCC2)c1	AmpC no deterg 32µM, AmpC inh detg inconclusive (no result: Giardia FBPA inh)
Cc1ccc(OC(=O)C(F)(F)F)c2c1NCCC2	Sm TGR inh 32µM, AmpC inh detg inconclusive
O=C1CC(N2CCC(O)CC2)C(=O)N1c1ccc(Br)cc1 (stereo unspecified)	Sm TGR inh 56.2µM
COc1ccccc1NC(=O)c1csc2c1CCC(C)C2 (stereo unspecified)	Sm TGR inh 50µM
CCOc1cc(C2C3=C(CCCC3=O)N(CC(=O)O)C3=C2C(=O)CCC3)ccc1OC	Sm TGR inh 89.1µM
Cc1ccc(C(=O)OC2OC(=O)C(Cl)=C2N2CCOCC2)cc1 (stereo unspecified)	AmpC inh detg 11µM
COc1ccccc1CCNC(=O)CSc1nnc2ccc(-c3ccncc3)nn12	none
C/C(=N\NC(=O)c1nnn(-c2nonc2N)c1-c1ccc2c(c1)OCO2)c1ccc(C)cc1	none (no result: Giardia FBPA inh)
Cc1ccnc(NS(=O)(=O)c2ccc(NS(=O)(=O)c3cc(Cl)ccc3Cl)cc2)n1	none
O=C(N/N=C/C=C/c1ccco1)c1ccncc1	Sm TGR inh 28µM, Giardia FBPA inh inconclusive
CCOC(=O)CCCCC(=O)c1[nH]c(=O)[nH]c1C[n+]1ccccc1	Sm TGR inh 6.3µM
c1coc(CNc2nc3nonc3nc2NCc2ccco2)c1	Sm TGR inh 50µM, Giardia FBPA inh inconclusive
CC(NC(=O)c1ccco1)C1CCCO1 (stereo unspecified)	none
O=C1C=CC(=O)N1c1ccc(OC(F)F)cc1	Sm TGR inh 0.35µM, AmpC inh detg inconclusive
CCOC(=O)N1CCC(NC(=O)CS(=O)(=O)Cc2nc(-c3ccc(OC)cc3)oc2C)CC1	Sm TGR inh inconclusive (no result: Giardia FBPA inh)
Cn1c(=O)c2c(SCC(=O)N3CCOCC3)nc(CC(C)(C)C)nc2n(C)c1=O	none
Cc1ccn(CC(=O)N2CCCC(N3CCN(c4cccc(Cl)c4)CC3)C2)n1 (stereo unspecified)	none (no result: Giardia FBPA inh)
N=c1sccn1CC(=O)Nc1ccc(S(N)(=O)=O)cc1	Sm TGR inh 45µM
CC(=O)c1ccc(OC(=O)COc2ccccc2Cl)cc1	Sm TGR inh 40µM
Cc1ccc(S(=O)(=O)CNC(=O)c2ccccc2)cc1	Sm TGR inh 20µM
NC(=O)C1CCN(C(=O)c2ccccc2NC(=O)c2nsc3ccccc23)CC1	none (no result: Giardia FBPA inh, AmpC no deterg)
CN(CCO)c1cc(N2CCC3(CC2)OCCO3)c2nonc2c1[N+](=O)[O-]	Sm TGR inh 28.2µM
O=C(O)C1=C[C@H](c2ccc(F)cc2)C[C@H](OCc2ccc(CO)cc2)O1	Sm TGR inh 35µM
O=S(=O)(CCN1CCCCC1)Oc1ccc(Cl)cc1Cl	Sm TGR inh 0.447µM
COc1cccc(CNS(=O)(=O)c2cc(CN3C(=O)c4cccnc4C3=O)ccc2OC)c1	none
O=C1NC(CCc2ccccc2)C(=O)N1CCOc1ccccc1 (stereo unspecified)	none
CC1CCC(C(=O)c2c(O)c3ccccc3oc2=O)CC1 (stereo unspecified)	none
CC(=O)OCC1OC(n2cnc3c(=O)[nH]cnc32)C(OC(C)=O)C1OC(C)=O (stereo unspecified)	none (no result: Sm TGR inh, AmpC no deterg, AmpC inh detg)
CCOC(=O)CS(=O)(=O)c1nc(-c2ccccc2)cc(C(F)(F)F)n1	Sm TGR inh inconclusive
CCOc1ccc(N2C(=O)CC(Sc3nc(C)cc(C)n3)C2=O)cc1 (stereo unspecified)	AmpC inh detg inconclusive
CN(CC(=O)Nc1ccc(F)cc1)C(=O)COc1ccccc1Cc1ccccc1	AmpC no deterg 35µM (no result: Giardia FBPA inh)
Fc1cccc(Cl)c1-c1nnc2ccc(N3CCOCC3)nn12	none
CC(O)C(C(=O)OCc1ccc([N+](=O)[O-])cc1)N1C(=O)c2ccccc2C1=O (stereo unspecified)	AmpC inh detg 79µM
O=C(Cn1cc2c(n1)CCCC2)NCc1ccccn1	AmpC no deterg 3.5µM
CN(C)c1ccc(NC(=O)CN2C(=O)CN=C(c3ccccc3)c3ccccc32)cc1	none
CCc1nc2nc(C)c(NS(=O)(=O)c3ccc(C)cc3)c(=O)n2[nH]1	none (no result: Giardia FBPA inh, AmpC no deterg)
Cc1cc(C(=O)NNC(=S)Nc2ccccc2)nn1C	none (no result: Sm TGR inh)
O=C1CC(N2CCN(S(=O)(=O)c3ccccc3)CC2)C(=O)N1c1ccccc1 (stereo unspecified)	Sm TGR inh 50.1µM

High-throughput results: PubChem BioAssay, National Center for Advancing Translational Sciences (NCATS)
